This note sets out measurements from PubChem BioAssay (EPA / NIEHS).

Calls of active or inactive are those of the source. Rule for the calls: active = hit-call score of the fitted dose curve at least 0.9, where 1 is the maximum; inactive = score below 0.9.

Read-out in one assay: Low-density lipoprotein receptor (LDLR), LDLR (gene 3949)
Kind of assay: BSK_CASM3C_LDLR: BioMAP Diversity Plus: CASM3C Assay for Low-density lipoprotein receptor (LDLR) Biomarker Activity (AID 2283045).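 Note: LDLR protein level on the cell surface quantified by ELISA.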 As to conditions: primary human coronary artery smooth muscle cells; actives raise or lower the signal.
For the compound `CC(C)(C)OOC(=O)c1ccccc1`, the outcome was inactive.
The term AC50 denotes the concentration at which the activity in the assay is half-maximal. With `ClC1=C(Cl)C2(Cl)C3C(Cl)C=CC3C1(Cl)C2(Cl)Cl` (stereo unspecified), the AC50 was 31.8 µM (active).
For `CCC12COCN1COC2`, the result was inactive.
In the case of `CCNS(=O)(=O)C(F)(F)C(F)(F)C(F)(F)C(F)(F)C(F)(F)C(F)(F)C(F)(F)C(F)(F)F`, the result was inactive.
As for `CN(C)c1ccccc1`, the outcome was inactive.
Same read-out and setting: under `ClCCOCCCl` stands “inactive”.
On the same count and under the same terms, under `CCOc1cccc(C2(N3CCN(c4ccccc4)CC3)CCC(C)CC2)c1` (stereo unspecified) stands “inactive”; under `CC(C)(C)C(O)(CCc1ccc(Cl)cc1)Cn1cncn1` (stereo unspecified), “inactive”.
For the compound `OCCCl`, the result was inactive.
With `CC(C)N(Cc1ccccc1)C(=O)C(C)(C)C`, the result was inactive.
Consider `C[N+](C)(C)CC1CO1` (stereo unspecified), for which the outcome was inactive.
The same measure, in the same setting: then `O=[N+]([O-])c1ccc(Oc2ccc(Cl)cc2Cl)cc1`, with “inactive”.
Still for that read-out and setting: then `C1=Cc2cccc3cccc1c23`, with “inactive”; and `Nc1ccc(Cc2ccc(N)cc2)cc1`, with “inactive”.
For `c1ccc(C2CO2)cc1` (stereo unspecified), the outcome was inactive.
Same read-out and setting: then `Cc1ccc([N+](=O)[O-])cc1`, with “inactive”.
On to `CNC(=O)Oc1cccc2c1OC(C)(C)C2`, for which the outcome was inactive.
Consider `Cc1cccc(N)c1N`, for which the result was inactive.
Turning to `CN(C)C(=O)Nc1ccc(Cl)cc1`, the result was inactive.
`[O-][Cl+]O`: the result was inactive.
For `O=C(N[C@H](c1ccccc1)[C@@H]1CN2CCC1CC2)c1c(Cl)ccc(C(F)(F)F)c1Cl`, the AC50 is 25 µM (active).
For `Clc1ccccc1Cl`, the result was inactive.
The same measure, in the same setting: under `OCCCBr` stands “inactive”; under `CN(C)c1ccc(C(=O)c2ccc(N(C)C)cc2)cc1`, “inactive”.
For `CCCCC(CC)COC(=O)c1ccc(C(=O)OCC(CC)CCCC)c(C(=O)OCC(CC)CCCC)c1` (stereo unspecified), the result was inactive.
Turning to `COC(=O)Nc1nc2ccccc2[nH]1`, the result was inactive.
As for `Cc1cc(N=Nc2ccccc2C)ccc1N`, the result was inactive.

Read-out in a further assay: Monocyte Chemoattractant Protein-1 (MCP1), CCL2 (gene 6347)
In words: BSK_CASM3C_MCP1: BioMAP Diversity Plus: CASM3C Assay for Monocyte Chemoattractant Protein-1 (MCP1) Biomarker Activity (AID 2283046).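 Note: MCP-1 level quantified by ELISA 24 h after dosing.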 As to conditions: primary human coronary artery smooth muscle cells; actives raise or lower the signal.
Regarding `CC(C)(C)OOC(=O)c1ccccc1`, the result was inactive.
In the case of `ClC1=C(Cl)C2(Cl)C3C(Cl)C=CC3C1(Cl)C2(Cl)Cl` (stereo unspecified), the half-maximal activity concentration (AC50) was 33.6 µM (active).
Take `CCC12COCN1COC2`: the result was inactive.
The same measure, in the same setting: then `CCNS(=O)(=O)C(F)(F)C(F)(F)C(F)(F)C(F)(F)C(F)(F)C(F)(F)C(F)(F)C(F)(F)F`, with “inactive”.
Regarding `CN(C)c1ccccc1`, the outcome was inactive.
The same measure, in the same setting: under `ClCCOCCCl` stands “inactive”; under `CCOc1cccc(C2(N3CCN(c4ccccc4)CC3)CCC(C)CC2)c1` (stereo unspecified), “inactive”.
The same measure, in the same setting: under `CC(C)(C)C(O)(CCc1ccc(Cl)cc1)Cn1cncn1` (stereo unspecified) stands “inactive”; under `OCCCl`, “inactive”.
With `CC(C)N(Cc1ccccc1)C(=O)C(C)(C)C`, the result was inactive.
Same read-out and setting: then `C[N+](C)(C)CC1CO1` (stereo unspecified), with “inactive”; and `O=[N+]([O-])c1ccc(Oc2ccc(Cl)cc2Cl)cc1`, with “inactive”.
On the same count and under the same terms, then `C1=Cc2cccc3cccc1c23`, with “inactive”; and `Nc1ccc(Cc2ccc(N)cc2)cc1`, with “inactive”.
For the compound `c1ccc(C2CO2)cc1` (stereo unspecified), the outcome was inactive.
As for `Cc1ccc([N+](=O)[O-])cc1`, the outcome was inactive.
The same measure, in the same setting: under `CNC(=O)Oc1cccc2c1OC(C)(C)C2` stands “inactive”; under `Cc1cccc(N)c1N`, “inactive”.
The same measure, in the same setting: under `CN(C)C(=O)Nc1ccc(Cl)cc1` stands “inactive”; under `[O-][Cl+]O`, “inactive”; under `O=C(N[C@H](c1ccccc1)[C@@H]1CN2CCC1CC2)c1c(Cl)ccc(C(F)(F)F)c1Cl`, “inactive”.
Same read-out and setting: under `Clc1ccccc1Cl` stands “inactive”; under `OCCCBr`, “inactive”.
Consider `CN(C)c1ccc(C(=O)c2ccc(N(C)C)cc2)cc1`, for which the result was inactive.
Take `CCCCC(CC)COC(=O)c1ccc(C(=O)OCC(CC)CCCC)c(C(=O)OCC(CC)CCCC)c1` (stereo unspecified): the result was inactive.
The same measure, in the same setting: then `COC(=O)Nc1nc2ccccc2[nH]1`, with “inactive”.
Take `Cc1cc(N=Nc2ccccc2C)ccc1N`: the outcome was inactive.

Read-out in another assay: not listed separately
Kind of assay: BSK_CASM3C_Proliferation: Cell Proliferation Assessment in the BioMAP Diversity Plus: CASM3C Assay (AID 2283047).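 Note: sulforhodamine B total protein stain as relative cell number at 560 nm; sub-confluent cells exposed 48 h before staining; fitted both ways against DMSO so gain or loss of cell number.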 As to conditions: primary human coronary artery smooth muscle cells.
For `CC(C)(C)OOC(=O)c1ccccc1`, the concentration at half-maximal activity (AC50) was 8.08 µM (active).
The same measure, in the same setting: then `ClC1=C(Cl)C2(Cl)C3C(Cl)C=CC3C1(Cl)C2(Cl)Cl` (stereo unspecified), with 32 µM (active); and `CCC12COCN1COC2`, with 4.32 µM (active).
Consider `CCNS(=O)(=O)C(F)(F)C(F)(F)C(F)(F)C(F)(F)C(F)(F)C(F)(F)C(F)(F)C(F)(F)F`, for which the result was inactive.
On the same count and under the same terms, then `CN(C)c1ccccc1`, with “inactive”.
`ClCCOCCCl`: the outcome was inactive.
For `CCOc1cccc(C2(N3CCN(c4ccccc4)CC3)CCC(C)CC2)c1` (stereo unspecified), the result was inactive.
As to `CC(C)(C)C(O)(CCc1ccc(Cl)cc1)Cn1cncn1` (stereo unspecified), the result was inactive.
Still for that read-out and setting: then `OCCCl`, with “inactive”; and `CC(C)N(Cc1ccccc1)C(=O)C(C)(C)C`, with “inactive”; and `C[N+](C)(C)CC1CO1` (stereo unspecified), with “inactive”.
Consider `O=[N+]([O-])c1ccc(Oc2ccc(Cl)cc2Cl)cc1`, for which the result was inactive.
On the same count and under the same terms, then `C1=Cc2cccc3cccc1c23`, with “inactive”; and `Nc1ccc(Cc2ccc(N)cc2)cc1`, with “inactive”; and `c1ccc(C2CO2)cc1` (stereo unspecified), with “inactive”.
Turning to `Cc1ccc([N+](=O)[O-])cc1`, the result was inactive.
Consider `CNC(=O)Oc1cccc2c1OC(C)(C)C2`, for which the result was inactive.
Regarding `Cc1cccc(N)c1N`, the outcome was inactive.
The same measure, in the same setting: then `CN(C)C(=O)Nc1ccc(Cl)cc1`, with “inactive”; and `[O-][Cl+]O`, with “inactive”.
With `O=C(N[C@H](c1ccccc1)[C@@H]1CN2CCC1CC2)c1c(Cl)ccc(C(F)(F)F)c1Cl`, the AC50 is 25.2 µM (active).
With `Clc1ccccc1Cl`, the outcome was inactive.
With `OCCCBr`, the result was inactive.
With `CN(C)c1ccc(C(=O)c2ccc(N(C)C)cc2)cc1`, the AC50 was 2 µM (active).
For `CCCCC(CC)COC(=O)c1ccc(C(=O)OCC(CC)CCCC)c(C(=O)OCC(CC)CCCC)c1` (stereo unspecified), the outcome was inactive.
Regarding `COC(=O)Nc1nc2ccccc2[nH]1`, the AC50 was 8.49 µM (active).
For the compound `Cc1cc(N=Nc2ccccc2C)ccc1N`, the half-maximal activity concentration (AC50) is 23.6 µM (active).
